Compounds without any hit were thinned out: in the full panel of roughly 79,000, 15% have a hit. The source made the active and inactive calls. No stated cut-off is given here; in the data, active means growth inhibition above about 70%; inactive means the rest.
Experiments:
[1] = NCI Yeast Anticancer Drug Screen. Data for the rad52 strain (AID 147);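 further: 0% = growth of vehicle-treated control cultures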; conditions: S. cerevisiae rad52 mutant growth inhibition, stronger effect = higher value
Procedure, shortened: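 Read-out: growth inhibition versus vehicle-treated controls. Cells were a DNA repair-deficient yeast strain treated with compounds.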

[2] = NCI Yeast Anticancer Drug Screen. Data for the wt1 strain (AID 149);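 further: 0% = growth of vehicle-treated wt1 cultures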; conditions: S. cerevisiae wt1 strain (SPY 50644) growth inhibition, stronger effect = higher value
Procedure, shortened: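 Yeast wt1 strain exposed to compounds; growth inhibition measured relative to vehicle-treated controls.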

[3] = NCI Yeast Anticancer Drug Screen. Data for the rad50EPP+ strain (AID 151);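 further: 0% = growth of vehicle-treated control cultures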; conditions: S. cerevisiae rad50 mutant strain, stronger effect = higher value
Procedure, shortened: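 Growth inhibition read against vehicle controls in rad50EPP+ yeast, a strain altered in DNA damage repair, after compound exposure.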

[4] = NCI Yeast Anticancer Drug Screen. Data for the mgt1 strain (AID 153); conditions: S. cerevisiae mgt1 mutant growth inhibition, stronger effect = higher value
Procedure, shortened: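 mgt1 yeast grown with test compound; read-out is growth inhibition versus vehicle-treated cultures.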

[5] = NCI Yeast Anticancer Drug Screen. Data for the rad50 strain (AID 155);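 further: 0% = growth of vehicle-only cultures of the same strain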; conditions: S. cerevisiae rad50 strain growth inhibition, stronger effect = higher value
Procedure, shortened: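 Yeast carrying a defined DNA repair defect were exposed to test compounds, and growth was compared with vehicle-treated controls to give percent inhibition.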

[6] = NCI Yeast Anticancer Drug Screen. Data for the mec2-1 strain (AID 157); conditions: S. cerevisiae mec2-1 strain, stronger effect = higher value
Procedure, shortened: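 Yeast mec2-1 mutant treated with compound. Readout: growth inhibition vs vehicle controls.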

[7] = NCI Yeast Anticancer Drug Screen. Data for the rad14 strain (AID 159);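 further: 0% = growth of vehicle-treated control cultures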; conditions: S. cerevisiae rad14 strain growth inhibition, stronger effect = higher value
Procedure, shortened: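 Yeast cells carrying a defined DNA-repair defect were exposed to compounds, and growth inhibition was calculated relative to vehicle-treated control cultures.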

[8] = NCI Yeast Anticancer Drug Screen. Data for the sgs1 mgt1 strain (AID 161);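 further: 0% = growth of cultures given vehicle only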; conditions: S. cerevisiae sgs1 mgt1 strain, stronger effect = higher value
Procedure, shortened: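 Test agents were incubated with a DNA-repair-mutant yeast strain. Growth was then read and compared against vehicle-treated controls.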

[9] = NCI Yeast Anticancer Drug Screen. Data for the CLN2oe strain (AID 163);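 further: 0% = growth of vehicle-only control cultures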; conditions: S. cerevisiae CLN2oe strain, stronger effect = higher value
Procedure, shortened: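 Read-out: yeast growth inhibition, expressed relative to vehicle-only controls. The strain bears an engineered cell-cycle alteration.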

[10] = NCI Yeast Anticancer Drug Screen. Data for the cln2 rad14 strain (AID 165);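 further: 0% = growth equal to vehicle treated cultures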; conditions: S. cerevisiae cln2 rad14 strain, stronger effect = higher value
Procedure, shortened: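 cln2 rad14 yeast strain; compound exposure; growth inhibition read vs vehicle controls.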

[11] = NCI Yeast Anticancer Drug Screen. Data for the bub3 strain (AID 167); conditions: S. cerevisiae bub3 mutant strain, stronger effect = higher value
Procedure, shortened: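 Compounds were applied to a genetically altered yeast strain carrying a cell-cycle control defect. Growth inhibition was scored against vehicle-treated controls.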

[12] = NCI Yeast Anticancer Drug Screen. Data for the wt2 strain (AID 169);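 further: 0% = growth of vehicle-treated yeast cultures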; conditions: S. cerevisiae wt2 strain growth inhibition, stronger effect = higher value
Procedure, shortened: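 Read-out: growth inhibition versus vehicle-treated control cultures after compound exposure of the yeast strain.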

[13] = NCI Yeast Anticancer Drug Screen. Data for the mlh1 strain (AID 171);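 further: 0% = growth of vehicle-treated control cultures of the same strain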; conditions: S. cerevisiae mlh1 strain growth inhibition, stronger effect = higher value
Procedure, shortened: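 Read-out: growth inhibition versus vehicle controls. Strain: engineered yeast with a defined DNA repair or cell cycle defect, compound-treated.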

[14] = NCI Yeast Anticancer Drug Screen. Data for the sgs1 strain (AID 173);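 further: 0% = growth of vehicle-only control cultures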; conditions: S. cerevisiae sgs1 mutant, stronger effect = higher value
Procedure, shortened: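 Read-out: yeast growth inhibition relative to vehicle controls, following compound exposure of a strain with a defined DNA repair/cell cycle alteration.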

[15] = NCI Yeast Anticancer Drug Screen. Data for the mlh1 rad18 strain (AID 175); conditions: S. cerevisiae mlh1 rad18 strain growth inhibition, stronger effect = higher value
Procedure, shortened: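 Yeast w/ defined DNA-repair lesions; compound exposure; growth vs vehicle controls → % inhibition.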

[16] = NCI Yeast Anticancer Drug Screen. Data for the rad18 strain (AID 177); conditions: S. cerevisiae rad18 mutant growth inhibition, stronger effect = higher value
Procedure, shortened: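 Readout: growth inhibition vs vehicle controls. Cells: genetically altered yeast strain, DNA repair defect.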

[17] = at 5.0 µM (retest, dose inferred, filed as 0.5)
[18] = at 50.0 µM (retest, dose inferred, filed as 5.0)

Measured: growth inhibition

Cc1ccc2c(ccc(/C=C/c3ccc(O)c4ncccc34)[n+]2C)c1
inactive: [1]; at 1.2 µM 17% | [1]; at 3.7 µM 46% | [2]; at 1.2 µM 4% | [2]; at 3.7 µM 30% | [3]; at 1.2 µM 3% | [3]; at 3.7 µM 27% | [3]; at 11.0 µM 60% | [4]; at 1.2 µM 8% | [4]; at 3.7 µM 40% | [5]; at 1.2 µM 1% | [5]; at 3.7 µM 41% | [5]; [17] 40% | [6]; at 1.2 µM 10% | [6]; at 3.7 µM 37% | [6]; [17] 43% | [7]; at 1.2 µM -15% | [7]; at 3.7 µM 37% | [8]; [17] 23% | [9]; at 1.2 µM -6% | [9]; at 3.7 µM 18% | [10]; [17] 17% | [11]; at 1.2 µM 18% | [11]; at 3.7 µM 33% | [11]; [17] 10% | [12]; at 1.2 µM -16% | [12]; at 3.7 µM 2% | [12]; at 11.0 µM 53% | [13]; at 1.2 µM 15% | [13]; at 3.7 µM 60% | [14]; at 1.2 µM 18% | [14]; at 3.7 µM 45% | [15]; [17] 58% | [16]; at 1.2 µM 17% | [16]; at 3.7 µM 31% | [16]; at 100.0 µM 63%
active: [1]; at 11.0 µM 89% | [1]; at 33.0 µM 94% | [1]; at 100.0 µM 81% | [2]; at 11.0 µM 85% | [2]; at 33.0 µM 94% | [2]; at 100.0 µM 81% | [3]; at 33.0 µM 87% | [3]; at 100.0 µM 79% | [4]; at 11.0 µM 84% | [4]; at 33.0 µM 95% | [4]; at 100.0 µM 82% | [5]; at 11.0 µM 88% | [5]; at 33.0 µM 93% | [5]; [18] 93% | [5]; at 100.0 µM 74% | [6]; at 11.0 µM 89% | [6]; at 33.0 µM 93% | [6]; [18] 94% | [6]; at 100.0 µM 77% | [7]; at 11.0 µM 90% | [7]; at 33.0 µM 94% | [7]; at 100.0 µM 77% | [8]; [18] 98% | [8]; at 50.0 µM 82% | [9]; at 11.0 µM 78% | [9]; at 33.0 µM 90% | [9]; at 100.0 µM 77% | [10]; [18] 95% | [10]; at 50.0 µM 84% | [11]; at 11.0 µM 87% | [11]; at 33.0 µM 91% | [11]; [18] 98% | [11]; at 50.0 µM 84.9% | [11]; at 100.0 µM 74% | [12]; at 33.0 µM 88% | [12]; at 100.0 µM 79% | [13]; at 11.0 µM 85% | [13]; at 33.0 µM 95% | [13]; at 100.0 µM 78% | [14]; at 11.0 µM 82% | [14]; at 33.0 µM 92% | [14]; at 100.0 µM 78% | [15]; [18] 91% | [16]; at 11.0 µM 80% | [16]; at 33.0 µM 91%

S=c1[nH]c2c(Cl)c(Cl)c(Cl)c(Cl)c2[nH]1
active: [1]; at 33.0 µM 97% | [1]; at 100.0 µM 94% | [2]; at 33.0 µM 98% | [2]; at 100.0 µM 96% | [3]; at 11.0 µM 81% | [3]; at 33.0 µM 96% | [3]; at 100.0 µM 95% | [4]; at 11.0 µM 78% | [4]; at 33.0 µM 99% | [4]; at 100.0 µM 93% | [5]; at 33.0 µM 98% | [5]; [18] 92% | [5]; at 50.0 µM 90% | [5]; at 100.0 µM 96% | [6]; at 33.0 µM 98% | [6]; [18] 98% | [6]; at 50.0 µM 91% | [6]; at 100.0 µM 96% | [7]; at 33.0 µM 99% | [7]; at 100.0 µM 96% | [8]; [18] 97% | [9]; at 33.0 µM 97% | [9]; at 100.0 µM 95% | [10]; [18] 95% | [11]; at 33.0 µM 98% | [11]; [18] 95% | [11]; at 100.0 µM 95% | [12]; at 33.0 µM 96% | [12]; at 100.0 µM 96% | [13]; at 11.0 µM 75% | [13]; at 33.0 µM 98% | [13]; at 100.0 µM 94% | [14]; at 33.0 µM 97% | [14]; at 100.0 µM 96% | [15]; [18] 95% | [15]; at 50.0 µM 90.5% | [16]; at 33.0 µM 97% | [16]; at 100.0 µM 95%
inactive: [1]; at 1.2 µM 13% | [1]; at 3.7 µM 6% | [1]; at 11.0 µM 45% | [2]; at 1.2 µM 16% | [2]; at 3.7 µM -4% | [2]; at 11.0 µM 33% | [3]; at 1.2 µM 13% | [3]; at 3.7 µM 20% | [4]; at 1.2 µM 9% | [4]; at 3.7 µM 15% | [5]; at 1.2 µM -5% | [5]; at 3.7 µM -2% | [5]; [17] 33% | [5]; at 11.0 µM 59% | [6]; at 1.2 µM -28% | [6]; at 3.7 µM -11% | [6]; [17] 44% | [6]; at 11.0 µM 48% | [7]; at 1.2 µM -11% | [7]; at 3.7 µM 4% | [7]; at 11.0 µM 50% | [8]; [17] -10% | [9]; at 1.2 µM 9% | [9]; at 3.7 µM 3% | [9]; at 11.0 µM 48% | [10]; [17] 61% | [11]; at 1.2 µM -5% | [11]; at 3.7 µM 4% | [11]; [17] 44% | [11]; at 11.0 µM 66% | [12]; at 1.2 µM -12% | [12]; at 3.7 µM -3% | [12]; at 11.0 µM 24% | [13]; at 1.2 µM 2% | [13]; at 3.7 µM 22% | [14]; at 1.2 µM -3% | [14]; at 3.7 µM 10% | [14]; at 11.0 µM 54% | [15]; [17] 26% | [16]; at 1.2 µM 5% | [16]; at 3.7 µM 12% | [16]; at 11.0 µM 42%

COC(=O)/C=C1/OC(c2ccc(Br)cc2)=C(Br)C1=O
inactive: [1]; at 1.2 µM -25% | [1]; at 3.7 µM -22% | [1]; at 11.0 µM -18% | [1]; at 33.0 µM -7% | [1]; at 100.0 µM 38% | [2]; at 1.2 µM -16% | [2]; at 3.7 µM -13% | [2]; at 11.0 µM -29% | [2]; at 33.0 µM -11% | [2]; at 100.0 µM 16% | [3]; at 1.2 µM -6% | [3]; at 3.7 µM -7% | [3]; at 11.0 µM 0% | [3]; at 33.0 µM 59% | [4]; at 1.2 µM 3% | [4]; at 3.7 µM 3% | [4]; at 11.0 µM -7% | [4]; at 33.0 µM 7% | [5]; at 1.2 µM -35% | [5]; at 3.7 µM -28% | [5]; [17] 3% | [5]; at 11.0 µM -5% | [5]; at 33.0 µM -11% | [5]; [18] 36% | [5]; at 50.0 µM 17.6% | [5]; at 100.0 µM 65% | [6]; at 1.2 µM 9% | [6]; at 3.7 µM -1%
active: [3]; at 100.0 µM 97% | [4]; at 100.0 µM 87%

Source: PubChem BioAssay (NCI)
